The entries come from a sample that favours hits as a whole.
Pf Dd2 growth = Plasmodium falciparum Dd2 growth inhibition; P. falciparum Dd2 growth, SYBR Green, 72 h; Potency, µM (top dose mostly 28.9 µM), for the others: at the top dose activity, negative = inhibition, hits mostly inhibitors; 120,000 tested, 4.3% active; active = well fitted inhibition curve with a large enough effect;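 also: plate controls were DMSO vehicle for no effect and reference drug for full effect; nearly all actives have a fitted effect of over 65% in size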
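Readout: SYBR Green fluorescence, 485 nm excitation, 535 nm emission, after ~16 h lysis at 37C. Before that, Dd2-infected red cells (2.5% hematocrit) grew 72 h with compound, 29 uM top final concentration.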
An asterisk follows results filed as active; [ ] = dose if it differs, or a comment. Potency is read from the fitted curve at half-maximal effect.

Screening CN(Cc1ncc[nH]1)c1ccc(-c2nc(CCCc3ccccc3)no2)cn1 returned Pf Dd2 growth 4.5µM*.
For COc1cccc(-c2ccc(NC(=O)C3CCCN3C(=O)CNC(C)=O)cc2)c1 (stereo unspecified) the results were Pf Dd2 growth -20%.
Cc1nc(C2CC(NC3CCN(c4ccccc4F)CC3)C2)cc(=O)[nH]1 (stereo unspecified) was read as Pf Dd2 growth -8%.
`CC(C)N1C[C@H](O)C[C@H]1c1nnc2n1CCN(C(=O)c1ccc(Cn3ccnc3)o1)CC2` gave Pf Dd2 growth 10%.
Screening COc1ccc(-c2nc3ccc(Cl)cn3c2Nc2ccc(C)cc2)cc1 returned Pf Dd2 growth -14%.
Screening COc1ccc(C2Cn3nnc(-c4nc(-c5ccc(OC)c(F)c5)no4)c3CO2)cc1 (stereo unspecified) returned Pf Dd2 growth -23%.
CCOc1ccc(NC(=O)c2cc(S(=O)(=O)NC3CCCC3)ccc2F)cc1 was read as Pf Dd2 growth -18%.
Screening Cc1cc2c(n1-c1ccc(C(=O)NCC(C)c3ccccc3)cc1)CCCC2 (stereo unspecified) returned Pf Dd2 growth 10µM*.
`O=[S+]([O-])(NC1CCN(c2nc3ncccc3o2)CC1)c1cccs1` gave Pf Dd2 growth -15%.
`COc1ccc(C(=O)N2CCC(C(=O)N3CCCCCCNC(=O)CC3)CC2)cc1` gave Pf Dd2 growth -23%.
O=C(NC1CC1)c1nc(-c2ccc(F)cc2)c2cnccn12 was read as Pf Dd2 growth 11µM*.
CCOc1cc(C(=O)Nc2ccc3nc(Nc4cccc(Cl)c4)cc(C)c3c2)cc(OCC)c1OCC was read as Pf Dd2 growth 2µM*.
For CCc1nc2c(c(-c3ccc(OC)cc3)n1)CCN(C(=O)c1ccc3c(c1)OCO3)CC2 the results were Pf Dd2 growth -15%.
Screening CN1CCN(c2nc3c(c(=O)[nH]2)CCN(Cc2cccc(Cl)c2)CC3)CC1 returned Pf Dd2 growth 10%[5.79 µM].
`CC(C)CCN1CCC2(CC1)CN[S+](=O)([O-])c1ccccc1N2` gave Pf Dd2 growth -7%.
Screening O=C(c1ccoc1)N1CCC(n2cc(-c3nc(C4CC4)no3)nn2)C1 (stereo unspecified) returned Pf Dd2 growth inactive.
`C#CCN(C)Cc1nc(C2(O)CCN(CC3CC3)CC2)cs1` gave Pf Dd2 growth inactive.
`Cc1ccc(CNC(=O)C2N(C(C)C)C(=O)C23CCCC3)o1` (stereo unspecified) gave Pf Dd2 growth 6%.
CCCc1cc(N2CCC(NCCOC(C)C)CC2)nc(C)n1 was read as Pf Dd2 growth -15%.
`CCN(CC)CCCNc1sc(S(=O)(=O)c2ccccc2)nc1S(=O)(=O)c1ccc(Cl)cc1` gave Pf Dd2 growth 5.6µM*.
CCC[C@H]1CN(C(=O)c2cc(C(F)(F)F)ccc2Cl)C[C@@H]1N was read as Pf Dd2 growth inactive.
Screening CC(C)N(Cc1ccccc1)C(=O)C1CCCN(c2ncnc3onc(-c4ccc(F)cc4)c23)C1 (stereo unspecified) returned Pf Dd2 growth 8.9µM*.
Screening c1ccc(-c2noc(-c3cncnc3N3CCN(c4ccccc4)CC3)n2)cc1 returned Pf Dd2 growth -11%.
Screening COc1cccc(CC(=O)N2CCC3(CC2)CC(Cc2nc(-c4cccnc4)no2)CCO3)c1 (stereo unspecified) returned Pf Dd2 growth 8.9µM*.
`O=C1NCCCCCN(C(=O)CCCc2ccccc2)[C@H]2CCCC[C@@H]12` gave Pf Dd2 growth -25%.
For CCC(C)NC(=O)c1ccc2c(c1)CC(=O)N2C (stereo unspecified) the results were Pf Dd2 growth -7%.
`COC[C@H]1CCCN1Cc1nc(C2(O)CCN(Cc3ccc(F)cc3)CC2)cs1` gave Pf Dd2 growth 7.9µM*.
Screening Cc1nc(C)c(C(=O)N2CCCN(C(=O)C3CC3)C(c3ccccc3)CC(=O)NCC2)s1 (stereo unspecified) returned Pf Dd2 growth -19%.
Screening COc1ccc(Nc2c3c(nc4ccc(NC(=O)c5ccc(F)cc5)cc24)CCCC3)cc1OC returned Pf Dd2 growth 4µM*.
CCCCn1cc(S(=O)(=O)c2ccc(C)c(C)c2)c(=O)c2cc(F)c(N3CCCC(C)C3)cc21 (stereo unspecified) was read as Pf Dd2 growth -7%.
For COc1ccccc1N1CCN(CC(O)COc2cc(C)cc(C)c2)CC1 (stereo unspecified) the results were Pf Dd2 growth 42%.
For Cc1cccc(NC(=O)Cn2nnc(C(=O)NCc3ccco3)c2N)c1 the results were Pf Dd2 growth 25%.
For CCNC(=O)c1cc(NC(=O)CC)cc2nc(C)ccc12 the results were Pf Dd2 growth -16%.
Screening COc1ccc2nc3n(c2c1)[C@@H](CNCc1ccc(C#N)cc1)COC3 returned Pf Dd2 growth inactive.
For COc1cccc(-c2cc(C3CCN(C(=O)c4cc(C)ccc4C)CC3)[nH]n2)c1 the results were Pf Dd2 growth -8%.
Screening Cc1c(F)cccc1NC(=O)N1CCC(Oc2ncccc2C(=O)N2CCOCC2)C1 (stereo unspecified) returned Pf Dd2 growth 10%.
`CCN(CCCNC(=O)c1cc2c(=O)n(C)c3ccccc3c2s1)c1ccccc1` gave Pf Dd2 growth 13%[5.79 µM].
COc1cccc(-c2n[nH]c3c2CC(=O)N(Cc2ccccn2)C3)c1 was read as Pf Dd2 growth 17%[44.1 µM].
Screening CC(C)c1ccc(-c2nc(C3CC(=O)N(c4ccc(F)cc4)C3)no2)cc1 (stereo unspecified) returned Pf Dd2 growth inactive.
`O=C(NCCN1CCOCC1)c1ccc(-c2ccc(N3CCCCCC3)nc2)cc1` gave Pf Dd2 growth -23%.
For CCC(=O)NCC1c2cc(OC)c(OC)cc2CCN1C(=O)Nc1cccc(C)c1 (stereo unspecified) the results were Pf Dd2 growth inactive.
`O=C(Cn1nc2n(c1=O)CCCCC2)NCc1ccc(F)cc1` gave Pf Dd2 growth 27%.
Screening CN1C(=O)CC(C(=O)O)C12CCN(Cc1nc(-c3ccco3)no1)CC2 (stereo unspecified) returned Pf Dd2 growth -6%.
For O=C(Nc1cccc(Cl)c1)N1CC2CCCN2c2ccccc21 (stereo unspecified) the results were Pf Dd2 growth 8.9µM*.
`CCc1ccc(C(=O)c2cn(CC(=O)Nc3ccc(Cl)cc3)c3cc4c(cc3c2=O)OCO4)cc1` gave Pf Dd2 growth -28%.
COc1ccc(NC(C)=O)cc1NC(=O)C[C@H]1NC(=O)c2ccccc2NC1=O was read as Pf Dd2 growth -6%.
Screening CN1C(=O)CO[C@H]2CN(Cc3c[nH]c4ccccc34)C[C@H]21 returned Pf Dd2 growth inactive.
COc1ccc(CN2Cc3[nH]cnc3C[C@H]2C(=O)N(C)Cc2ccccc2)c2ccccc12 was read as Pf Dd2 growth 5.6µM*.
Screening CC1CCC(NC(=O)c2ccc3c(c2)N(Cc2cccc(Cl)c2)C(=O)c2ccccc2S3(=O)=O)CC1 (stereo unspecified) returned Pf Dd2 growth 11µM*.
`COc1cccc(-c2nn(C)c3sc(C(=O)NCc4cc(OC)ccc4OC)cc23)c1` gave Pf Dd2 growth -16%.
For CCN1CCN(C(c2ccccc2Cl)c2c(O)cc(C)n(Cc3ccco3)c2=O)CC1 (stereo unspecified) the results were Pf Dd2 growth 10%.
